Results: PubChem BioAssay (EPA / NIEHS)
Records with an inconclusive call do not appear. The source made the active and inactive calls. How the source made its calls: active means hit-call score of the fitted dose curve at least 0.9, where 1 is the maximum; inconclusive means response in the unintended direction; inactive means score below 0.9.

How the values were obtained:
[1] = molecular target: human Protein Tyrosine Phosphatase Non-receptor Type 9 (PTPN9), PTPN9 (gene 5780) (UniProt P43378); test: NVS_ENZ_hPTPN9: NovaScreen (NVS) Enzymatic Assay for human Protein Tyrosine Phosphatase Non-receptor Type 9 (PTPN9) (AID 2283209)
Outline: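 Sf9-expressed enzyme in a cell-free assay, fluorescence read 1.33 h after dosing with mobility-shift separation of substrate and product. Tested at 25 uM in duplicate, then up to 50 uM; signal loss versus DMSO.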

[2] = molecular target: human Protein Tyrosine Phosphatase Non-receptor Type 6 (PTPN6), PTPN6 (gene 5777) (UniProt P29350); test: NVS_ENZ_hPTPN6: NovaScreen (NVS) Enzymatic Assay for human Protein Tyrosine Phosphatase Non-receptor Type 6 (PTPN6) (AID 2283210)
Outline: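 Recombinant human PTPN6 from SF9 cells, enzyme activity followed by fluorescence after mobility-shift separation of substrate and product at 1.33 h. Chemicals first tested at a single 25 uM in duplicate, then confirmed across concentration series; loss of signal relative to DMSO.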

[3] = molecular target: human Protein Tyrosine Phosphatase Non-receptor Type 4 (PTPN4), PTPN4 (gene 5775) (UniProt P29074); test: NVS_ENZ_hPTPN4: NovaScreen (NVS) Enzymatic Assay for human Protein Tyrosine Phosphatase Non-receptor Type 4 (PTPN4) (AID 2283208)
Outline: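 Screened in duplicate at 25 uM, with hits then titrated to a top concentration of 50 uM. Recombinant Sf9-derived PTPN4 turnover was read by fluorescence with electrophoretic separation, 1.33 h after compound addition. DMSO served as baseline.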

[4] = molecular target: rabbit Imidazoline 2 Central (I2C), CKB (gene 100009085) (UniProt P00567); test: NVS_ENZ_rabI2C: NovaScreen (NVS) Enzymatic Assay for rabbit Imidazoline 2 Central (I2C) (AID 2283228)
Outline: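 Rabbit brain membranes, cell-free; readout by filter-based scintillation counting 1.5 hours after dosing, loss of signal vs DMSO. Initial duplicate test at 25 uM, then concentration-response with 50 uM top concentration.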

[5] = molecular target: human Protein Tyrosine Phosphatase Receptor Type F (PTPRF), PTPRF (gene 5792) (UniProt P10586); test: NVS_ENZ_hPTPRF: NovaScreen (NVS) Enzymatic Assay for human Protein Tyrosine Phosphatase Receptor Type F (PTPRF) (AID 2283213)
Outline: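 Cell-free fluorescence enzyme assay with recombinant protein and substrate; product separated by electrophoretic mobility shift. Read 1 h after dosing, single 25 uM duplicate screen, then concentration-response up to 50 uM; loss of signal vs DMSO.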

[6] = molecular target: human Tyrosine Protein Kinase Receptor Tie-2 (Tie2), TEK (gene 7010) (UniProt Q02763); test: NVS_ENZ_hTie2: NovaScreen (NVS) Enzymatic Assay for human Tyrosine Protein Kinase Receptor Tie-2 (Tie2) (AID 2283225)
Outline: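 Substrate and product were separated by mobility shift and detected by fluorescence after a 1-hour reaction with recombinant Tie2. Chemicals passing a 25 uM single-point screen were titrated to a maximum of 50 uM. Results were normalized to DMSO baseline.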

[7] = molecular target: human Vascular Endothelial Growth Factor Receptor 3 (VEGFR3), FLT4 (gene 2324) (UniProt P35916); test: NVS_ENZ_hVEGFR3: NovaScreen (NVS) Enzymatic Assay for human Vascular Endothelial Growth Factor Receptor 3 (VEGFR3) (AID 2283229)
Outline: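 Chemicals first run in duplicate at 25 uM, with actives re-tested in concentration series to a top of 50 uM. Recombinant VEGFR3 activity measured after 1 h via fluorescence with mobility-shift product separation; inhibition fitted relative to DMSO.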

[8] = molecular target: human Vascular Endothelial Growth Factor Receptor 1 (VEGFR1), FLT1 (gene 2321) (UniProt P17948); test: NVS_ENZ_hVEGFR1: NovaScreen (NVS) Enzymatic Assay for human Vascular Endothelial Growth Factor Receptor 1 (VEGFR1) (AID 2283226)
Outline: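 Kinase activity of recombinant human VEGFR1 was read by fluorescence after electrophoretic separation of product from substrate, 1 h post-dosing; initial duplicate single-point testing at 25 uM, followed by concentration-series follow-up, with DMSO as baseline.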

[9] = molecular target: human Sirtuin 1 (SIRT1), SIRT1 (gene 23411) (UniProt Q96EB6); test: NVS_ENZ_hSIRT1: NovaScreen (NVS) Enzymatic Assay for human Sirtuin 1 (SIRT1) (AID 2283219)
Outline: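 Cell-free recombinant SIRT1 with a fluorescent substrate; substrate and product separated by electrophoretic mobility shift and read by fluorescence intensity, 1 h after dosing. Primary screen at 25 uM in duplicate; hits re-run in concentration-response up to 50 uM, relative to DMSO.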

[10] = molecular target: human Sirtuin 3 (SIRT3), SIRT3 (gene 23410) (UniProt Q9NTG7); test: NVS_ENZ_hSIRT3: NovaScreen (NVS) Enzymatic Assay for human Sirtuin 3 (SIRT3) (AID 2283222)
Outline: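 Cell-free enzyme assay with recombinant protein and fluorescent substrate, product separated by electrophoretic mobility shift; read 1 hour after dosing. Screened in duplicate at 25 uM, then singleton concentration-response up to 50 uM; loss of signal versus DMSO.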

[11] = molecular target: human Protein Tyrosine Phosphatase Non-receptor Type 2 (PTPN2), PTPN2 (gene 5771) (UniProt P17706); test: NVS_ENZ_hPTPN2: NovaScreen (NVS) Enzymatic Assay for human Protein Tyrosine Phosphatase Non-receptor Type 2 (PTPN2) (AID 2283207)
Outline: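 Activity measured as fluorescence after mobility-shift separation of substrate and product, 1 h after compound. Duplicate single-point 25 uM primary testing, concentration series for actives; inhibition scored as signal loss relative to DMSO baseline.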

[12] = molecular target: human Protein Tyrosine Phosphatase Receptor Type B (PTPRB), PTPRB (gene 5787) (UniProt P23467); test: NVS_ENZ_hPTPRB: NovaScreen (NVS) Enzymatic Assay for human Protein Tyrosine Phosphatase Receptor Type B (PTPRB) (AID 2283211)
Outline: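 Recombinant human PTPRB with a fluorescent substrate, product separated by electrophoretic mobility shift; read 1 h after dosing. Primary screen in duplicate at 25 uM; actives then retested in concentration series; loss of signal versus DMSO.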

[13] = molecular target: human Raf-1 Proto-Oncogene, serine/threonine Kinase (RAF1), RAF1 (gene 5894) (UniProt P04049); test: NVS_ENZ_hRAF1: NovaScreen (NVS) Enzymatic Assay for human Raf-1 Proto-Oncogene, serine/threonine Kinase (RAF1) (AID 2283216)
Outline: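 Single-point screening at 25 uM (duplicate), followed by singleton concentration-response to 50 uM maximum for chemicals exceeding threshold. Enzyme activity from fluorescent substrate-product mobility-shift separation after 1 h, relative to DMSO.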

[14] = molecular target: human Protein Tyrosine Phosphatase Receptor Type M (PTPRM), PTPRM (gene 5797) (UniProt P28827); test: NVS_ENZ_hPTPRM: NovaScreen (NVS) Enzymatic Assay for human Protein Tyrosine Phosphatase Receptor Type M (PTPRM) (AID 2283215)
Outline: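 Read-out is fluorescence after electrophoretic separation of substrate and product, taken 1.33 h post-dosing with recombinant enzyme. Compounds screened at 25 uM in duplicate, then concentration series for actives; activity as signal loss relative to DMSO.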

[15] = molecular target: human Sirtuin 2 (SIRT2), SIRT2 (gene 22933) (UniProt Q8IXJ6); test: NVS_ENZ_hSIRT2: NovaScreen (NVS) Enzymatic Assay for human Sirtuin 2 (SIRT2) (AID 2283217)
Outline: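 Single-point duplicate screen at 25 uM, then concentration-response (max 50 uM) for chemicals passing threshold. Enzyme activity of recombinant human SIRT2 measured after 1 hr by fluorescence with mobility-shift separation of product; DMSO baseline.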

Chain of human Vascular Endothelial Growth Factor Receptor 3 (VEGFR3), FLT4 (gene 2324) (P35916 whole entry, looked up): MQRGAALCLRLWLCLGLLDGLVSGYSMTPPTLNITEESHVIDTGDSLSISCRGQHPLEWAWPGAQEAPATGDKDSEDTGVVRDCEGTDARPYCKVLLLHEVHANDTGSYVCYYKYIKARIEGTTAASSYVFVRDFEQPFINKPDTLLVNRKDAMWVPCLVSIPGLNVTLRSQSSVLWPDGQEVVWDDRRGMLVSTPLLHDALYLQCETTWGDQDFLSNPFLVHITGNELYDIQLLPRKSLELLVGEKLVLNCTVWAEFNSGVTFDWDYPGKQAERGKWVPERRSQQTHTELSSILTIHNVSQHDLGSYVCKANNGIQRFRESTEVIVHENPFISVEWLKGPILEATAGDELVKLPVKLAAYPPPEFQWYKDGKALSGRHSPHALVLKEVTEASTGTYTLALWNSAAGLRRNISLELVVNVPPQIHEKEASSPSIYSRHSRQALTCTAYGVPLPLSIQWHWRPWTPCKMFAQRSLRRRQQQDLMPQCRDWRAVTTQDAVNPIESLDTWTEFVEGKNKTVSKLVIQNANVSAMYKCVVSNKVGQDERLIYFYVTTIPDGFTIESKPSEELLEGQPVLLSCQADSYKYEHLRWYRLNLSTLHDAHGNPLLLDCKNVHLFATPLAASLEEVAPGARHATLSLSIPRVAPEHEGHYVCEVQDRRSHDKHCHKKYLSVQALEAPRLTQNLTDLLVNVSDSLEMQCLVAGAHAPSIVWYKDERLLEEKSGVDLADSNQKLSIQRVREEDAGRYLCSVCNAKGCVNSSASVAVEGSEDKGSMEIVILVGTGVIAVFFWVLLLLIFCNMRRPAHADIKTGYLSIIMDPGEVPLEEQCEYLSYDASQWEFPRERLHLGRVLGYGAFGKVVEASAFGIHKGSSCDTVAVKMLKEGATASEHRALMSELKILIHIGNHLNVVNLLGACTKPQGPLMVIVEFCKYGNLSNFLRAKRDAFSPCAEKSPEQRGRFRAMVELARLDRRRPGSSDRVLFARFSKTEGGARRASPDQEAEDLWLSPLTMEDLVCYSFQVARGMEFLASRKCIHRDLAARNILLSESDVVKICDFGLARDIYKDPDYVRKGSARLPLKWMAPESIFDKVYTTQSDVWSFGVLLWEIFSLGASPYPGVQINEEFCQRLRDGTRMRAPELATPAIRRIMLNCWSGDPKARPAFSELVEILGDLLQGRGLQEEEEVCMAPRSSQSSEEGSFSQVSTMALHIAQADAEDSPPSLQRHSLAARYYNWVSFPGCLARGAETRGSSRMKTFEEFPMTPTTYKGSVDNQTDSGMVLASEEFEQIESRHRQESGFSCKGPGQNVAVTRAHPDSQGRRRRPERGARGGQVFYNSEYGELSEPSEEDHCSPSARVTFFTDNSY
Chain of human Protein Tyrosine Phosphatase Non-receptor Type 4 (PTPN4), PTPN4 (gene 5775) (P29074 whole entry, looked up): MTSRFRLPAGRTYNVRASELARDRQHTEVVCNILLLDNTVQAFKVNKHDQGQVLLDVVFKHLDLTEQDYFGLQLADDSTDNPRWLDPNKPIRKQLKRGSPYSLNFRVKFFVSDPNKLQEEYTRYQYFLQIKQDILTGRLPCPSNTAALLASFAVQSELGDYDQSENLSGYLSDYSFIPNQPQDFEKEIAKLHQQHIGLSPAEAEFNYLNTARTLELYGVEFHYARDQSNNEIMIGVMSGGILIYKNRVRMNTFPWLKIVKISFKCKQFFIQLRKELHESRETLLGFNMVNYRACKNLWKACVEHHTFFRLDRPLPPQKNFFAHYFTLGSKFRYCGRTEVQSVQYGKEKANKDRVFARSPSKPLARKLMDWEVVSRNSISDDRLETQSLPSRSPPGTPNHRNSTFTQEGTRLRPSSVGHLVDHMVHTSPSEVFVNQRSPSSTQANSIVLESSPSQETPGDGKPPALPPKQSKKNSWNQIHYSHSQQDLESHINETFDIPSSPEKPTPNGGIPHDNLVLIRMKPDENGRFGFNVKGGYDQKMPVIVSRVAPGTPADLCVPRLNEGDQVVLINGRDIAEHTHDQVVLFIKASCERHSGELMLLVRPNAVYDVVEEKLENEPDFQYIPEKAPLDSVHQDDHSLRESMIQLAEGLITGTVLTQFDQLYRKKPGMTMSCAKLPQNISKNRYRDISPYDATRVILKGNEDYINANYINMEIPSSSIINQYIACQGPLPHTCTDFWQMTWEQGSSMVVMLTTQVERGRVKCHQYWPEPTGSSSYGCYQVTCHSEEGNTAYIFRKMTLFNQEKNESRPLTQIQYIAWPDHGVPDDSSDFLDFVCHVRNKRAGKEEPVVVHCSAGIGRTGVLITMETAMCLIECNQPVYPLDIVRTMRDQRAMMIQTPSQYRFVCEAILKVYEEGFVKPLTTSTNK
Chain of human Protein Tyrosine Phosphatase Non-receptor Type 2 (PTPN2), PTPN2 (gene 5771) (P17706 whole entry, looked up): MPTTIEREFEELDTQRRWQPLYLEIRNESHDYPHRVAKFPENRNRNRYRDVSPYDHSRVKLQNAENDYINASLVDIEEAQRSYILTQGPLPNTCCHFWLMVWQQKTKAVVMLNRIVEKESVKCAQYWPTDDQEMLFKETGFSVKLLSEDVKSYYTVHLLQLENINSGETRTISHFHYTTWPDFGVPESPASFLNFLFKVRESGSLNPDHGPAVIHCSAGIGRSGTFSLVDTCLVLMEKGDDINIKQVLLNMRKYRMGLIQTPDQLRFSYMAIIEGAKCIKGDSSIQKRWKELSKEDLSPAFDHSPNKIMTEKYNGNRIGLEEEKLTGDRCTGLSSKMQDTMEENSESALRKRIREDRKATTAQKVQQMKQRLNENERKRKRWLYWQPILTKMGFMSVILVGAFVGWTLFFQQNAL
Chain of human Raf-1 Proto-Oncogene, serine/threonine Kinase (RAF1), RAF1 (gene 5894) (P04049 whole entry, looked up): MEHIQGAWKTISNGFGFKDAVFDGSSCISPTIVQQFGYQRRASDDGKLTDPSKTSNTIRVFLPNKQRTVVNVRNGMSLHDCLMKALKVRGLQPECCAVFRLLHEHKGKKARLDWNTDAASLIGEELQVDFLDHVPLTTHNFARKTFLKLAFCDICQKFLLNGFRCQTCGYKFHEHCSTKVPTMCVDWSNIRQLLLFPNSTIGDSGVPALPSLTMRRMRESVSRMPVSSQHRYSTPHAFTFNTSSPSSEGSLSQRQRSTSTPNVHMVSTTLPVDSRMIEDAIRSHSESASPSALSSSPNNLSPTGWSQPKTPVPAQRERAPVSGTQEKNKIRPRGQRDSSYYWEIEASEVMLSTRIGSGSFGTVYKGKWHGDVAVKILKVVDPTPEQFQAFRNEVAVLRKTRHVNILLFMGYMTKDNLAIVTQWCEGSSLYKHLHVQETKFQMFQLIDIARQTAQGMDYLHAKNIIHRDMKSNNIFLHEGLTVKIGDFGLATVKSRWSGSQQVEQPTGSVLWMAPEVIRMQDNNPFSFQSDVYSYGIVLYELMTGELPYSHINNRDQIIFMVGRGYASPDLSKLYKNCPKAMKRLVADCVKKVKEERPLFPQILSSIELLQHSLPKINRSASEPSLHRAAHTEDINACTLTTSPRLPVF
Chain of human Protein Tyrosine Phosphatase Non-receptor Type 9 (PTPN9), PTPN9 (gene 5780) (P43378 whole entry, looked up): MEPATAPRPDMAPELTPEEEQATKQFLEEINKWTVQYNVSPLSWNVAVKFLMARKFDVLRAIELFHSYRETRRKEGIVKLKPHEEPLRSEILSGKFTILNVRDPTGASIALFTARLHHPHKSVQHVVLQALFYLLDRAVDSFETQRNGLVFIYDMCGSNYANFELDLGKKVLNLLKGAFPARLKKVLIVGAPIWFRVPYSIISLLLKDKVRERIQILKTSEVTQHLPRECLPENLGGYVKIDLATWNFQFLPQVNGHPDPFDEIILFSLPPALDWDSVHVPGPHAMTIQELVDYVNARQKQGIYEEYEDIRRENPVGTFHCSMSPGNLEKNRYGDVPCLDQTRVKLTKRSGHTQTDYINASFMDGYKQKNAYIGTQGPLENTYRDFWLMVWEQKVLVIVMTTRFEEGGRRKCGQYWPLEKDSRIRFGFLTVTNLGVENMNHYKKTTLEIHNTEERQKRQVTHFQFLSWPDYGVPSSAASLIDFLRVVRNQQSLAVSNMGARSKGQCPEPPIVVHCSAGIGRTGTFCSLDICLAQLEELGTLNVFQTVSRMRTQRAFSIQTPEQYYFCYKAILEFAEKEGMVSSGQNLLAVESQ
Chain of human Protein Tyrosine Phosphatase Non-receptor Type 6 (PTPN6), PTPN6 (gene 5777) (P29350 whole entry, looked up): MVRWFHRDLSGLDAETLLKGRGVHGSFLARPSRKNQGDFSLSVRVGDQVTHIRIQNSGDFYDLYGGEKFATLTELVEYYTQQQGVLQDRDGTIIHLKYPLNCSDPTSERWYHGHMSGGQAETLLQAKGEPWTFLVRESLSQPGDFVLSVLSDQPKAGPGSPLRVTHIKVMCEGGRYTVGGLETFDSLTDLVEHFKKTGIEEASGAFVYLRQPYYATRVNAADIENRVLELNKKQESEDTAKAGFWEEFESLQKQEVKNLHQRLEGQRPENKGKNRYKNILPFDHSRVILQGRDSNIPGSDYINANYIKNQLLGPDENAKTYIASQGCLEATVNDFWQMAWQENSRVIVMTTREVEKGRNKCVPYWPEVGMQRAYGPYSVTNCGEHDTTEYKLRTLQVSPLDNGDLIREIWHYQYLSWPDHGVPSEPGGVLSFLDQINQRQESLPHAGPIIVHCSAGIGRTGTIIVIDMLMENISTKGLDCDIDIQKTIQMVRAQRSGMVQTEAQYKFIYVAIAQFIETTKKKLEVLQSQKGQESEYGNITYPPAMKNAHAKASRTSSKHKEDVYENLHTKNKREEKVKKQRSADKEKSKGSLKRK
Chain of human Sirtuin 3 (SIRT3), SIRT3 (gene 23410) (Q9NTG7 whole entry, looked up): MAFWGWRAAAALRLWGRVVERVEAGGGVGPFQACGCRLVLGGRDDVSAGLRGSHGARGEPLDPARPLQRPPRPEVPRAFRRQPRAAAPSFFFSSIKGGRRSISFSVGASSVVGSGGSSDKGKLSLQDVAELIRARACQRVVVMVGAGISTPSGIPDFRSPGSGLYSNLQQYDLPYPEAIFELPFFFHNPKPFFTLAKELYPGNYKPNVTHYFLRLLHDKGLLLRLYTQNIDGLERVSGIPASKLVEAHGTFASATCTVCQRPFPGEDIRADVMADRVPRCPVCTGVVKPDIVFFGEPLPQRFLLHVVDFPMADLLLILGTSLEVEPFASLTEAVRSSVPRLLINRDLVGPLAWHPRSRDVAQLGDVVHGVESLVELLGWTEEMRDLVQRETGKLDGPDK

With `C1CC2OC2CC1C1CO1` (centres undefined) the outcome [1] was “inactive” and the outcome [2] was “inactive”.

`CN(C)c1nc(=O)n(C2CCCCC2)c(=O)n1C` was tested, and the outcome [3] was “inactive” and the AC50 [4] was 9.76 µM (active).

`C=CC(N)=O` was tested, and the outcome [5] was “inactive”.

For `Clc1ccc(C(c2ccccc2Cl)C(Cl)(Cl)Cl)cc1` (centres undefined), the outcome [6] was “inactive” and the outcome [7] was “inactive”.

With `ClC1=C(Cl)[C@]2(Cl)[C@@H]3[C@@H]4C[C@@H]([C@H]5O[C@@H]45)[C@@H]3[C@@]1(Cl)C2(Cl)Cl` the outcome [8] was “inactive”.

With `c1cc2ccc3cccc4ccc(c1)c2c34` the outcome [9] was “inactive”, the outcome [10] was “inactive” and the outcome [7] was “inactive”.

For `Oc1ccc(Cl)cc1Cl`, the outcome [5] was “inactive”.

For `O=C(O)C(F)(F)C(F)(F)C(F)(F)C(F)(F)C(F)(F)F`, the outcome [11] was “inactive”, the outcome [3] was “inactive” and the outcome [1] was “inactive”. For the same molecule, the outcome [12] was “inactive”, the outcome [13] was “inactive” and the outcome [7] was “inactive”.

In the case of `CC(C)C(=O)OCC(C)(C)C(OC(=O)C(C)C)C(C)C` (centres undefined), the outcome [11] is reported as “inactive”, the outcome [3] is reported as “inactive” and the outcome [14] is reported as “inactive”. The outcome [13] was “inactive” and the outcome [8] was “inactive”.

With `CCCCCCOC(=O)c1ccccc1C(=O)OCCCCCC` the outcome [15] was “inactive”.
